# The entries come from a sample that favours the strongest signals as a whole.
# Key:
# Experiment in all cases: glycan array binding signal (z-score within array); higher = stronger binding
# Details in all cases: glycan notation: IUPAC condensed, linker removed
# Gal(b1-6)Gal = molecular target: Gal(b1-6)Gal
# Procedure, shortened: (§1)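 Glycan array data came from 3228 arrays in the Consortium for Functional Glycomics database, and only arrays with an available protein sequence were kept. Glycan names were put into IUPAC-condensed notation, and columns mapping to the same glycan were averaged. The binding signal is a within-array Z-score, averaged across arrays of one protein sequence run at different concentrations or buffers and across linkers. A negative Z-score can be read as non-binding.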
# Gal3S6S(b1-4)GlcNAc = molecular target: Gal3S6S(b1-4)GlcNAc
# Procedure, shortened: as §1
# Gal3S6S(b1-4)GlcNAc6S = molecular target: Gal3S6S(b1-4)GlcNAc6S
# Procedure, shortened: as §1
# Gal4S6S(b1-4)GlcNAc = molecular target: Gal4S6S(b1-4)GlcNAc
# Procedure, shortened: as §1
# Gal6S(b1-4)Glc = molecular target: Gal6S(b1-4)Glc
# Procedure, shortened: as §1
# [1] = molecular target: GlcA3S(b1-3)Gal(b1-4)GlcNAc(b1-2)Man
# Procedure, shortened: as §1
# [2] = molecular target: GlcNAc(a1-4)Gal(b1-4)GlcNAc(b1-3)Gal(b1-4)GlcNAc
# Procedure, shortened: as §1
# [3] = molecular target: GlcNAc(b1-2)[GlcNAc(b1-4)]Man(a1-3)[GlcNAc(b1-2)Man(a1-6)]Man(b1-4)GlcNAc(b1-4)GlcNAc
# Procedure, shortened: as §1
# [4] = molecular target: GlcNAc(b1-3)Gal(b1-4)GlcNAc(b1-3)Gal(b1-4)GlcNAc(b1-3)Gal(b1-4)GlcNAc(b1-3)Gal(b1-4)GlcNAc(b1-2)[GlcNAc(b1-3)Gal(b1-4)GlcNAc(b1-3)Gal(b1-4)GlcNAc(b1-3)Gal(b1-4)GlcNAc(b1-3)Gal(b1-4)GlcNAc(b1-6)]Man(a1-6)[GlcNAc(b1-3)Gal(b1-4)GlcNAc(b1-3)Gal(b1-4)GlcNAc(b1-3)Gal(b1-4)GlcNAc(b1-3)Gal(b1-4)GlcNAc(b1-2)Man(a1-3)]Man(b1-4)GlcNAc(b1-4)[Fuc(a1-6)]GlcNAc
# Procedure, shortened: as §1
# [5] = molecular target: GlcNAc(b1-3)[GlcNAc(b1-6)]Gal(b1-4)GlcNAc
# Procedure, shortened: as §1
# [6] = molecular target: Man(a1-2)Man(a1-2)Man(a1-3)Man
# Procedure, shortened: as §1
# [7] = molecular target: Man(a1-3)[Man(a1-6)]Man(b1-4)GlcNAc(b1-4)[Fuc(a1-6)]GlcNAc
# Procedure, shortened: as §1
# [8] = molecular target: Neu5Ac(a2-3)Gal(b1-3)GalNAc(b1-4)[Neu5Ac(a2-3)]Gal(b1-4)Glc
# Procedure, shortened: as §1
# [9] = molecular target: Neu5Ac(a2-3)Gal(b1-3)GlcNAc(b1-6)GalNAc
# Procedure, shortened: as §1
# [10] = molecular target: Neu5Ac(a2-3)Gal(b1-3)[Fuc(a1-4)]GlcNAc(b1-3)Gal(b1-4)[Fuc(a1-3)]GlcNAc
# Procedure, shortened: as §1
# [11] = molecular target: Neu5Ac(a2-3)Gal(b1-3)]Neu5Ac(a2-3)Gal(b1-4)]GlcNAc
# Procedure, shortened: as §1
# [12] = molecular target: Neu5Ac(a2-3)Gal(b1-4)GlcNAc(b1-2)Man(a1-3)[GlcNAc(b1-4)][Neu5Ac(a2-3)Gal(b1-4)GlcNAc(b1-2)Man(a1-6)]Man(b1-4)GlcNAc(b1-4)GlcNAc
# Procedure, shortened: as §1
# [13] = molecular target: Neu5Ac(a2-3)Gal(b1-4)GlcNAc(b1-2)Man(a1-3)[Neu5Ac(a2-3)Gal(b1-4)GlcNAc(b1-2)Man(a1-6)]Man(b1-4)GlcNAc(b1-4)GlcNAc
# Procedure, shortened: as §1
# [14] = molecular target: Neu5Ac(a2-3)Gal(b1-4)GlcNAc(b1-3)Gal(b1-4)GlcNAc(b1-3)Gal(b1-4)GlcNAc(b1-2)Man(a1-3)[Neu5Ac(a2-3)Gal(b1-4)GlcNAc(b1-3)Gal(b1-4)GlcNAc(b1-3)Gal(b1-4)GlcNAc(b1-2)Man(a1-6)]GalNAc
# Procedure, shortened: as §1
# [15] = molecular target: Neu5Ac(a2-3)Gal(b1-4)GlcNAc6S
# Procedure, shortened: as §1
# [16] = molecular target: Neu5Ac(a2-3)Gal(b1-4)[Fuc(a1-3)]GlcNAc(b1-3)GalNAc
# Procedure, shortened: as §1
# [17] = molecular target: Neu5Ac(a2-6)Gal(b1-4)GlcNAc(b1-2)Man(a1-6)[Man(a1-3)]Man(b1-4)GlcNAc(b1-4)GlcNAc
# Procedure, shortened: as §1
# [18] = molecular target: Neu5Ac(a2-6)Gal(b1-4)GlcNAc(b1-2)[Neu5Ac(a2-6)Gal(b1-4)GlcNAc(b1-6)]Man(a1-6)[Neu5Ac(a2-6)Gal(b1-4)GlcNAc(b1-2)Man(a1-3)][GlcNAc(b1-4)]Man(b1-4)GlcNAc(b1-4)GlcNAc
# Procedure, shortened: as §1
# [19] = molecular target: Neu5Ac(a2-6)Gal(b1-4)GlcNAc(b1-3)Gal(b1-4)GlcNAc(b1-3)Gal(b1-4)GlcNAc(b1-2)Man(a1-3)[Neu5Ac(a2-6)Gal(b1-4)GlcNAc(b1-3)Gal(b1-4)GlcNAc(b1-3)Gal(b1-4)GlcNAc(b1-2)Man(a1-6)]GalNAc
# Procedure, shortened: as §1
# Neu5Ac(a2-6)GalNAc = molecular target: Neu5Ac(a2-6)GalNAc
# Procedure, shortened: as §1
# [20] = molecular target: Neu5Ac(a2-8)Neu5Ac(a2-3)[GalNAc(b1-4)]Gal(b1-4)Glc
# Procedure, shortened: as §1
# [21] = molecular target: Neu5Gc(a2-3)Gal(b1-4)GlcNAc
# Procedure, shortened: as §1
# [22] = molecular target: Neu5Gc(a2-3)Gal(b1-4)[Fuc(a1-3)]GlcNAc
# Procedure, shortened: as §1
# [23] = molecular target: Neu5Gc(b2-6)Gal(b1-4)GlcNAc
# Procedure, shortened: as §1
binder,measurement,setting,value
"MtEccB1 (Mycobacterium tuberculosis H37Rv), O69734 (protein) MGLRLTTKVQVSGWRFLLRRLEHAIVRRDTRMFDDPLQFYSRSIALGIVVAVLILAGAALLAYFKPQGKLGGTSLFTDRATNQLYVLLSGQLHPVYNLTSARLVLGNPANPATVKSSELSKLPMGQTVGIPGAPYATPVSAGSTSIWTLCDTVARADSTSPVVQTAVIAMPLEIDASIDPLQSHEAVLVSYQGETWIVTTKGRHAIDLTDRALTSSMGIPVTARPTPISEGMFNALPDMGPWQLPPIPAAGAPNSLGLPDDLVIGSVFQIHTDKGPQYYVVLPDGIAQVNATTAAALRATQAHGLVAPPAMVPSLVVRIAERVYPSPLPDEPLKIVSRPQDPALCWSWQRSAGDQSPQSTVLSGRHLPISPSAMNMGIKQIHGTATVYLDGGKFVALQSPDPRYTESMYYIDPQGVRYGVPNAETAKSLGLSSPQNAPWEIVRLLVDGPVLSKDAALLEHDTLPADPSPRKVPAGASGAP",glycan array binding signal (z-score),Gal(b1-6)Gal,-0.836
same,glycan array binding signal (z-score),Gal3S6S(b1-4)GlcNAc,0.192
same,glycan array binding signal (z-score),Gal3S6S(b1-4)GlcNAc6S,3.9
same,glycan array binding signal (z-score),Gal4S6S(b1-4)GlcNAc,3.03
same,glycan array binding signal (z-score),Gal6S(b1-4)Glc,0.586
same,glycan array binding signal (z-score),[1],-1.14
same,glycan array binding signal (z-score),[2],0.812
same,glycan array binding signal (z-score),[3],-0.488
same,glycan array binding signal (z-score),[4],3.92
same,glycan array binding signal (z-score),[5],-0.11
same,glycan array binding signal (z-score),[6],-1.02
same,glycan array binding signal (z-score),[7],0.339
same,glycan array binding signal (z-score),[8],3.37
same,glycan array binding signal (z-score),[9],-0.342
same,glycan array binding signal (z-score),[10],0.263
same,glycan array binding signal (z-score),[11],0.038
same,glycan array binding signal (z-score),[12],4.06
same,glycan array binding signal (z-score),[13],-1.57
same,glycan array binding signal (z-score),[14],2.66
same,glycan array binding signal (z-score),[15],1.54
same,glycan array binding signal (z-score),[16],0.588
same,glycan array binding signal (z-score),[17],0.711
same,glycan array binding signal (z-score),[18],-0.566
same,glycan array binding signal (z-score),[19],2.47
same,glycan array binding signal (z-score),Neu5Ac(a2-6)GalNAc,-0.143
same,glycan array binding signal (z-score),[20],0.156
same,glycan array binding signal (z-score),[21],-0.509
same,glycan array binding signal (z-score),[22],0.844
same,glycan array binding signal (z-score),[23],-0.779

# From the supplement of paper PMC8728848
